Test results: PubChem BioAssay (NCATS)
Where “and” joins values, the source holds several entries; their conditions need not be identical. Equal entries are not always repeated. Records with an inconclusive call do not appear. Calls of active or inactive are those of the source. Unless noted, calls come from the whole dose curve; as a rule, active = well fitted curve in the direction sought with a large enough effect; inconclusive = small, poorly fitted or top-dose-only effect, or another doubt; inactive = no such curve, though single readings can be large; an effect the other way counts as inactive or inconclusive.

Assays:
[1] = Cellular Toxicity (caspase-3) BJ (AID 658); conditions: BJ fibroblasts, luminescence, normalized: DMSO 0%, staurosporine 100%; series mostly up to 91.7 µM
In short: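 Luminescent aminoluciferin-substrate cleavage reports caspase 3/7 activity in normal human BJ fibroblasts after 16 hr compound exposure at 37 °C. Normalized to DMSO (basal) and 10 uM staurosporine (100%); AC50 from Hill fit of concentration-response.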

[2] = Cellular Toxicity (caspase-3) MRC-5 (AID 659); conditions: MRC-5 cells, luminescence, normalized: DMSO 0%, 10 µM staurosporine 100%; series mostly up to 91.7 µM
In short: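 Luminescence from caspase-cleaved aminoluciferin substrate (Caspase-Glo 3/7, 1 hr RT) reports caspase 3/7 activity in MRC-5 lung fibroblasts after 16 hr compound exposure. Normalized to DMSO basal and 10 uM staurosporine as 100%; AC50 from Hill fits.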

[3] = Cellular Toxicity (caspase-3) Mesangial (AID 660); conditions: mesangial cells, normalized: DMSO 0%, 100 µM tamoxifen 100%; series mostly up to 91.7 µM;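 note: combined caspase 3 and 7 activity read by Caspase-Glo luminescence; cells exposed to compound for 16 h before the caspase read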
In short: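 Human renal glomerular mesangial cells, 1000/well, 5 h at 37 C before 16 h compound treatment. Caspase-Glo 3/7 luminescence after 20 min; normalized to DMSO and 100 uM tamoxifen, AC50 from Hill fit.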

[4] = Cellular Toxicity (caspase-3) SK-N-SH (AID 661); conditions: SK-N-SH caspase-3 activation, qHTS, DMSO as zero, staurosporine as full; series mostly up to 91.7 µM
In short: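 Human SK-N-SH neuroblastoma cells, 1500/well, were exposed to compounds for 16 hours at 37 °C. Caspase-Glo 3/7 luminescence was normalized to DMSO (basal) and 10 uM staurosporine (100%), and AC50 came from a Hill fit.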

[5] = Cellular Toxicity (caspase-3) H-4-II-E (AID 663); conditions: H-4-II-E rat hepatoma, scaled: DMSO 0%, 100 µM tamoxifen 100%; series mostly up to 92.2 µM;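 note: cells exposed to compound for 16 hr before readout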
In short: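 Luminescence from caspase-cleaved aminoluciferin substrate, read 20 min after reagent addition, reports caspase 3/7 activation in rat H-4-II-E cells after 16 hr compound exposure. Normalized to DMSO (basal) and 100 uM tamoxifen (100%); AC50 from Hill fits.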

[6] = Cellular Toxicity (caspase-3) NIH 3T3 (AID 666); conditions: NIH 3T3 caspase-3 activation, apoptosis/toxicity, 0% DMSO, 100% is 100 µM tamoxifen; series mostly up to 92.2 µM;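 note: 0% = DMSO basal and 100% = 100 µM tamoxifen stimulation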
In short: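 Mouse NIH 3T3 fibroblasts (1000/well) treated 16 h at 37 C; caspase-3/7 activity measured by Caspase-Glo 3/7 luminescence after 20 min. Normalized to DMSO and 100 uM tamoxifen; AC50 from Hill fits.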

[7] = MultiTox-Fluor Cytotoxicity Assay - LYMP1-001 - Dead Cells (AID 946); conditions: LYMP1-001 lymphoblastoid cells, dead-cell protease fluorescence; series mostly up to 92.2 µM;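 note: 0% = DMSO and 100% = tetraoctylammonium bromide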
In short: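 Seed 2500 LYMP1-001 cells/well, incubate 5 hr at 37 C; add compound, 16 hr at 37 C; add MultiTox-Fluor reagent, 60 min RT; read dead-cell fluorescence Ex/Em=485/520. Normalize to DMSO and 15 uM tetraoctylammonium bromide.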

[8] = Cell Viability - LYMP1-002 - Assay at 16 hr (AID 948); conditions: LYMP1-002 lymphoblastoid cell viability; series mostly up to 92.2 µM;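 note: 0% = DMSO alone and full effect = 92 µM tetraoctylammonium bromide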
In short: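 Acute cytotoxicity is scored as a concentration-dependent fall in intracellular ATP in a human lymphoblastoid line (LYMP1-002) after 16 hr compound exposure at 37 C, measured by luciferase luminescence.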

[9] = Cell Viability - LYMP1-003 - Assay at 24 hr (AID 963); conditions: LYMP1-003 lymphoblastoid cell viability; series mostly up to 92.2 µM;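 note: plate controls were DMSO only for no effect and tetraoctylammonium bromide positive control for full effect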
In short: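 Human lymphoblastoid LYMP1-003 cells, 2500/well, treated 24 h at 37 C in complete medium. Viability read as intracellular ATP by CellTiter-Glo luminescence after 30 min at room temperature; AC50 from Hill-equation fits of qHTS concentration-response.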

[10] = Cell Viability - LYMP1-003 - Assay at 40 hr (AID 964); conditions: LYMP1-003 lymphoblastoid viability; series mostly up to 92.2 µM; note: % is set by controls: 0 for no effect and ±100 for the full control effect; nearly all actives have a fitted effect of over 60% in size
In short: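 LYMP1-003 human lymphoblastoid cells, 2500/well, preincubated 5 h at 37 C, then treated with compound for 40 h at 37 C. Intracellular ATP read by CellTiter-Glo luminescence after 30 min at room temperature; AC50 from Hill-equation fits.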

[11] = Cell Viability - LYMP2-004 (AID 966); conditions: LYMP2-004 lymphoblastoid cell viability, qHTS; series mostly up to 92.2 µM;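 note: plate controls were DMSO only for no effect and tetraoctylammonium bromide control for full effect; nearly all actives have a fitted effect of over 65% in size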
In short: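 Lymphoblastoid LYMP2-004 cells, 2500 per well, were preincubated for 5 hr and then treated with compound for 24 h at 37 C in complete medium. Viability was read as cellular ATP by CellTiter-Glo luminescence, and AC50 values were taken from Hill fits to concentration-response data.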

[12] = Cell Viability - LYMP2-025 (AID 976); conditions: LYMP2-025 lymphoblastoid cell viability; series mostly up to 92.2 µM;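 note: plate controls were DMSO only for no effect and tetraoctylammonium bromide control for full effect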
In short: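 Human lymphoblastoid LYMP2-025 cells, 2500/well, exposed 24 h at 37 C in complete medium in 1536-well qHTS. Viability as cellular ATP by CellTiter-Glo luminescence; AC50 from Hill fits of concentration-response data.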

[13] = Cell Viability - LYMP2-002 (AID 977); conditions: LYMP2-002 lymphoblastoid cell viability, qHTS; series mostly up to 92.2 µM;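 note: plate controls were DMSO only for no effect and 92 µM tetraoctylammonium bromide for full effect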
In short: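 Luminescent ATP readout (CellTiter-Glo, 30 min room temperature) after 24 h compound exposure at 37 C of a human lymphoblastoid line, 2500 cells/well. AC50 values derived by standard Hill fitting of qHTS concentration-response data.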

[14] = Cell Viability - LYMP2-007 (AID 979); conditions: LYMP2-007 lymphoblastoid cell viability; series mostly up to 92.2 µM;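 note: cells exposed to compound for 24 h before reading; 0% = DMSO only and the negative end = 92 µM tetraoctylammonium bromide; nearly all actives have a fitted effect of over 60% in size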
In short: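 Human lymphoblastoid LYMP2-007 cells (2500/well) preincubated 5 h at 37 C, then treated 24 h at 37 C in complete medium. Viability by CellTiter-Glo ATP luminescence after 30 min at room temperature; AC50 from Hill fits.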

[15] = Cell Viability - LYMP2-008 (AID 980); conditions: LYMP2-008 lymphoblastoid cell viability, qHTS; series mostly up to 92.2 µM; note: % is set by controls: 0 for no effect and ±100 for the full control effect; nearly all actives have a fitted effect of over 60% in size
In short: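 LYMP2-008 lymphoblastoid cells (2500/well) plated 5 h, then treated 24 h at 37 C in complete medium. Viability read as intracellular ATP by CellTiter-Glo luminescence after 30 min at room temperature; AC50 from Hill fits.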

[16] = Cell Viability - LYMP2-014 (AID 983); conditions: LYMP2-014 lymphoblastoid cells, viability qHTS; series mostly up to 92.2 µM;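 note: plate controls were DMSO only for no effect and 92 µM tetraoctylammonium bromide for full effect; nearly all actives have a fitted effect of over 50% in size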
In short: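 LYMP2-014 human lymphoblastoid cells, 2500/well, treated 24 h at 37 C in complete medium; viability by CellTiter-Glo ATP luminescence after 30 min at room temperature. AC50 from Hill fits of qHTS concentration-response; tetraoctylammonium bromide positive control.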

[17] = Cell Viability - LYMP2-018 (AID 985); conditions: LYMP2-018 lymphoblastoid cells, viability (qHTS); series mostly up to 92.2 µM;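 note: compound exposure lasted 24 hr at 37 °C; plate controls were DMSO only for no effect and tetraoctylammonium bromide at 92 µM for full effect; nearly all actives have a fitted effect of over 50% in size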
In short: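 Human lymphoblastoid LYMP2-018 cells, 2500/well, settled 5 hr at 37 C then exposed to compound 24 hr at 37 C; intracellular ATP measured by CellTiter-Glo luminescence. AC50 from Hill-equation concentration-response fits.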

[18] = qHTS assay for small molecule agonists of the antioxidant response element (ARE) signaling pathway measured by Nrf2-dependant transcriptional activity - cell viability counter screen (AID 720653; active = well fitted curve in the direction sought with a large enough effect in the repeat runs; an effect the other way counts as inactive or inconclusive; note: % is set by controls: 0 for no effect and ±100 for the full control effect); conditions: ARE-bla HepG2 viability, CellTiter-Glo ATP luminescence, 16 h; hits give low values
In short: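 ARE-bla HepG2 cells (2,000/well) rested 5 hrs at 37C/5% CO2, then exposed to compounds in DMSO for 16 hrs. Viability was read in the same wells as intracellular ATP by luminescence, 30 min at room temperature after reagent addition.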

[19] = qHTS assay for cell viability of HEK293 cells (AID 743288); conditions: ATP luminescence (CellTiter-Glo), 18 h; max response: hits give low values; note: % is set by controls: 0 for no effect and ±100 for the full control effect; nearly all actives have a fitted effect of over 50% in size
In short: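 The Tox21 protocol used parental HEK293 cells treated for 18 h at 37 C with compounds delivered by pintool; ATP-coupled luminescence after 30 min at room temperature gave viability.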

[20] = qHTS assay for cell viability of the p53RE-bla HCT-116 cell line (AID 743292); conditions: p53RE-bla HCT-116 viability, ATP luminescence, 16 h; series mostly up to 95 µM; note: % is set by controls: 0 for no effect and ±100 for the full control effect; nearly all actives have a fitted effect of over 55% in size
In short: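 CellSensor p53RE-bla HCT-116 cells (4,000/well) pre-incubated 5 h at 37 C, then exposed to compounds in DMSO for 16 h at 37 C. Viability read as ATP content by CellTiter-Glo luminescence after 30 min at room temperature.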

CN=C=S
inactive: outcome [1] | outcome [2] | outcome [3] | outcome [4] | outcome [5] | outcome [6] | Potency [7] | Potency [8] | Potency [9] | Potency [10] | Potency [11] | Potency [12] | Potency [13] | Potency [14] | Potency [15] | Potency [16] | Potency [17] | max response [18] 4% and -4.66% | max response [19] -4.04% and -6.57% | Potency [20]

CCC[CH2][Sn]([Cl])([Cl])[Cl]
inactive: outcome [1] | outcome [2] | outcome [3] | outcome [4] | outcome [5] | outcome [6] | Potency [7] | Potency [8] | Potency [9] | Potency [10] | Potency [11] | Potency [12] | Potency [13] | Potency [14] | Potency [15] | Potency [16] | Potency [17] | max response [18] -3.93% and 8.73% | max response [19] 9.1% and -10.4% | Potency [20]

ClC(Cl)=C(Cl)Cl
inactive: outcome [1] | outcome [2] | outcome [3] | outcome [4] | outcome [5] | outcome [6] | Potency [7] | Potency [8] | Potency [9] | Potency [10] | Potency [11] | Potency [12] | Potency [13] | Potency [14] | Potency [15] | Potency [16] | Potency [17] | max response [18] 5.48% and 2.15% | max response [19] 2.96% and -9.63% | Potency [20]

c1ccc(OP(Oc2ccccc2)Oc2ccccc2)cc1
inactive: outcome [1] | outcome [2] | outcome [3] | outcome [4] | outcome [5] | outcome [6] | Potency [7] | Potency [8] | Potency [9] | Potency [10] | Potency [11] | Potency [12] | Potency [13] | Potency [14] | Potency [15] | Potency [16] | Potency [17] | max response [18] 3.55% and -14.3% | max response [19] -13.6% and -7.52% | Potency [20]

CCCCOCCOP(=O)(OCCOCCCC)OCCOCCCC
inactive: outcome [1] | outcome [2] | outcome [3] | outcome [4] | outcome [5] | outcome [6] | Potency [7] | Potency [8] | Potency [9] | Potency [10] | Potency [11] | Potency [12] | Potency [13] | Potency [14] | Potency [15] | Potency [16] | Potency [17] | max response [18] -2.06% and 1.41% | max response [19] -5.77% and -12.8% | Potency [20]

C1CCC2CCCCC2C1 (stereo not given)
inactive: outcome [1] | outcome [2] | outcome [3] | outcome [4] | outcome [5] | outcome [6] | Potency [7] | Potency [8] | Potency [9] | Potency [10] | Potency [11] | Potency [12] | Potency [13] | Potency [14] | Potency [15] | Potency [16] | Potency [17] | max response [18] 2.05% | max response [19] 0.933% | Potency [20]

NC(=S)Nc1ccccc1
inactive: outcome [1] | outcome [2] | outcome [3] | outcome [4] | outcome [5] | outcome [6] | Potency [7] | Potency [8] | Potency [9] | Potency [10] | Potency [11] | Potency [12] | Potency [13] | Potency [14] | Potency [15] | Potency [16] | Potency [17] | max response [18] -3.66% and 8.32% and -3.85% | max response [19] -1.42% and -0.575% and -4.82% | Potency [20]

C[C@]12CC[C@H]3[C@@H](CCC4=CC(=O)CC[C@@]43C)[C@@H]1CC[C@@H]2O
inactive: outcome [1] | outcome [2] | outcome [3] | outcome [4] | outcome [5] | outcome [6] | Potency [7] | Potency [8] | Potency [9] | Potency [10] | Potency [11] | Potency [12] | Potency [13] | Potency [14] | Potency [15] | Potency [16] | Potency [17] | max response [18] -2.92% | max response [19] -9.57% | Potency [20]

Nc1ccc(Br)cc1
inactive: outcome [1] | outcome [2] | outcome [3] | outcome [4] | outcome [5] | outcome [6] | Potency [7] | Potency [8] | Potency [9] | Potency [10] | Potency [11] | Potency [12] | Potency [13] | Potency [14] | Potency [15] | Potency [16] | Potency [17] | max response [18] -4.77% | max response [19] -7.62% | Potency [20]

CC(C)(c1ccccc1)c1ccc(O)cc1
inactive: outcome [1] | outcome [2] | outcome [3] | outcome [4] | outcome [5] | outcome [6] | Potency [7] | Potency [8] | Potency [9] | Potency [10] | Potency [11] | Potency [12] | Potency [13] | Potency [14] | Potency [15] | Potency [16] | Potency [17] | max response [18] 9.52% and -12.4% | max response [19] -13.3% and 1.83% | Potency [20]

BrCCBr
inactive: outcome [1] | outcome [2] | outcome [3] | outcome [4] | outcome [5] | outcome [6] | Potency [7] | Potency [8] | Potency [9] | Potency [10] | Potency [11] | Potency [12] | Potency [13] | Potency [14] | Potency [15] | Potency [16] | Potency [17] | max response [18] 2.36% and -0.33% | max response [19] 2.15% and 1.92% | Potency [20]
